The full list was thinned out, with hits kept by preference.
TbREL1 primary: TbREL1 inhibition, primary screen. P86926. TbREL1 RNA ligation, FRET fluorescence. inhibition, % at 9.66 µM. 89,000 tested, 0.49% active;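 active = inhibition above the mean inhibition across all screened compounds plus 3 SD, cut at about 11% in these data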;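 also: 0% = plate median of test wells and 100% = NSC42067 control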
Target sequence (P86926 whole entry, looked up): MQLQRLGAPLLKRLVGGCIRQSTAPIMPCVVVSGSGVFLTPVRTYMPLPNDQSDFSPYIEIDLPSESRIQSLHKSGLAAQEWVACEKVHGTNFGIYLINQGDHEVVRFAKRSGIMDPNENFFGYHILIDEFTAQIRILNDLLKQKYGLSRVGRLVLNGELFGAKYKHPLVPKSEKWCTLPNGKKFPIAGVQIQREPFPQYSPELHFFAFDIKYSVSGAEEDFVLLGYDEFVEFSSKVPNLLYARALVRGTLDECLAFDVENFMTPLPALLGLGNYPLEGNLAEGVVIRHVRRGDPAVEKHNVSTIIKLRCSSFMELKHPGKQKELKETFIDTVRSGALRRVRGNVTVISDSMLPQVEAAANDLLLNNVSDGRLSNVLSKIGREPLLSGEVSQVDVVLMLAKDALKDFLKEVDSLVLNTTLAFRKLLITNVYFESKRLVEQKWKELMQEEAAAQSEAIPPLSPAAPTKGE
TbREL1 confirm: TbREL1 inhibition, confirmation; TbREL1 RNA ligation, FRET fluorescence; inhibition, % at 9.66 µM; shares compounds with TbREL1 primary; 390 tested, 37% active; AID 1117282;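 active = mean inhibition across replicates above a set limit taken from the earlier primary screen, cut at about 11% in these data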;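 also: 0% = REL1 with substrate and DMSO and 100% = REL1 plus control inhibitor NSC42067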
* hit, by the source's call.

SMILES	TbREL1 primary	others
CCCC1CCC2(CC1)CCC2OC(=O)Nc1cccc(C(F)(F)F)c1 (stereo not drawn)	12*	TbREL1 confirm=8
CC(C)c1ccc(NC(=O)CSc2nnc(-c3ccco3)n2C)cc1	3
O=C(O)COCC(=O)Nc1ccc(-n2cnnn2)cc1	12*	TbREL1 confirm=7
Cc1ccc(-n2c(COc3ccccc3)nnc2SCC(=O)Nc2ccc3c(c2)OCO3)cc1	-2
Cc1ccc(S(=O)(=O)NCC(=O)N2CCN(c3ccccn3)CC2)cc1C	0
O=C(NC1CCCc2c1cnn2-c1ccc(F)cc1F)c1cccs1 (stereo not drawn)	2
NC(=O)[C@H]1CC2(CC(c3cccc(NC(=O)[C@H]4CCC(=O)N4)c3)=NO2)CN1C(=O)c1ccccc1 (stereo partly drawn)	20*	TbREL1 confirm=26*
CCCCCCSc1ccc(-c2nc3ccc(Cl)cn3c2NCCCC)cc1OC	-1
ON=C(c1ccccc1)c1ccc2c3c(cccc13)CC2	12*	TbREL1 confirm=3
C[C@H]1CCCN1c1cccc2c1S(=O)(=O)N1CC[C@@H](C1)O2	6
CC(C)(C)C(=O)CSc1nnc(SCc2cccc3ccccc23)s1	5
CCCCOCCCNC(=O)C[C@H]1C[C@@]2(C(=O)OC)C(=C[C@H](COCc3ccccc3)O[C@@H]2C)N(CCc2ccc(OC)c(OC)c2)C1=O	-2
O=C(CSc1nnc(-c2cccc(Cl)c2)n1Cc1ccco1)Nc1ccc2c(c1)OCO2	2
CC(=O)Nc1sc2c(c1-c1cc3ccccc3o1)CCNC2	5
O=C(N/N=C/c1ccc(OC(=O)c2ccccc2Cl)cc1)c1cc(O)cc(O)c1	12*	TbREL1 confirm=19*
COc1ccc(C[C@H]2CN3C(=NC[C@@H]3C(C)C)N2C[C@H](C)NC(=O)c2ccc(C)c(Br)c2)cc1	13*	TbREL1 confirm=20*
COC(=O)[C@]12C[C@H](CC(=O)N3CCN(C(=O)C4CC4)CC3)C(=O)N(Cc3ccc(Cl)cc3Cl)C1=C[C@H](COCc1ccccc1)O[C@@H]2C	5
O=C(CCc1nc(-c2ccccc2F)no1)NCCc1cccc(F)c1	0
CN=c1scc(C)n1/N=C/c1ccc(O)c(O)c1O	28*	TbREL1 confirm=38*
CCOC(=O)c1ccc(NC2c3ncccc3C(=O)N2Cc2ccc(F)cc2)cc1 (stereo not drawn)	5
CN(C(=O)COC(=O)c1cc([N+](=O)[O-])ccc1N1CCOCC1)C1CCCCC1	-2
CCSc1nnc(-c2ccco2)n1C	0
NS(=O)(=O)c1ccc(NC(=O)c2cc(=O)c3ccccc3o2)cc1	6
Cc1ccc(S(=O)(=O)NC[C@H]2CN(S(=O)(=O)c3ccc(C)cc3)[C@@H](Cc3ccccc3)CO2)cc1	3
CC(C)CC(=O)NN1CCCCC1	1
SMILES	TbREL1 primary	others
Cc1cccc(CCNC(=O)Cn2ncc3c2-c2cc(C)ccc2OC3)c1	1
O=C(NCCc1nnc2ccc(NCc3ccc(Cl)cc3)nn12)c1ccccc1	0
Cn1c(=O)cc(OCCCC(=O)Nc2cc(-c3ccncc3)ccn2)c2ccccc21	0
C[C@@H]1CCN(C2CC2)S(=O)(=O)c2c(cccc2N2CCC[C@@H]2CO)O1	-4
COC(=O)C1=C(C)N(Cc2cccc(C(F)(F)F)c2)C(=NCc2ccccc2C(F)(F)F)NC1c1cccc(F)c1 (stereo not drawn)	15*	TbREL1 confirm=22*
Cc1ccc(S(=O)(=O)c2cc(Nc3ccccc3)ccc2O)cc1	3
Cc1cnc(NC(=O)c2ccco2)s1	6
COC(=O)C1=C(C)N(Cc2cccc(C(F)(F)F)c2)C(=NCc2ccccc2C(F)(F)F)NC1c1ccccc1C(F)(F)F (stereo not drawn)	16*	TbREL1 confirm=24*
CCC(=O)Nc1ccc(Cl)cc1C(=O)c1ccc[nH]1	8
CC(C)Oc1ccc(CNCCC2(C(C)C)CCOC(C)(C)C2)cc1 (stereo not drawn)	2
Cn1c(Cn2c(=O)sc3ccccc32)nnc1SCC(=O)N1CCCCCC1	-2
COc1ccc(-n2c(SCc3ccc([N+](=O)[O-])cc3)nnc2-c2ccco2)cc1	-3
O=C(Nc1ccccc1)N1CCCN(c2ccc(C(F)(F)F)cc2[N+](=O)[O-])CC1	0
Nc1ccc(C(=O)c2cccs2)cc1	0
COCC(=O)N[C@H]1C[C@@H]2O[C@@H](CO)CC[C@@H]2O[C@@H]1CCc1ccc(-c2ccccc2)cc1	0
COc1cc(C(=O)N2CCN(c3ccccc3O)CC2)ccc1OCC(=O)N1CCOCC1	2
Cc1ccc(CN2CCCCC(NC(=O)Nc3cccc(F)c3)C2=O)cc1 (stereo not drawn)	-1
COC(=O)[C@@]12CCCCC=C1N(CCc1ccc(Cl)cc1)C(=O)[C@H]2CC(=O)NCC12CC3CC(CC(C3)C1)C2	-2
COc1ccc(NC(=O)NNC(=O)CCn2nc(C)c([N+](=O)[O-])c2C)cc1OC	-1
Cc1ccccc1Cn1cc(COC(=O)Nc2ccc(F)cc2)nn1	-1
O=C(NCCCc1ccccc1)[C@H](Cc1ccccc1)NC1(C(=O)NCCc2c[nH]c3ccccc23)CCOCC1	-5
